This note sets out measurements from PubChem BioAssay (EPA / NIEHS).

One may read the AC50 as the concentration at which the activity in the assay is half-maximal.

Holding throughout (conditions): mRNA level, 48 h; actives raise or lower the signal
Read-out in test [1]: ABC Transporter (ABCB1), ABCB1 (gene 5243)
Nature of the test: LTEA_HepaRG_ABCB1: Life Technologies and Expression Analysis (LTEA) Assay for ABC Transporter (ABCB1) using HepaRG (AID 2283460). The procedure, abridged: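 Human liver HepaRG line treated 48 h with up to 100 uM compound (eight half-log points, 0.5% DMSO); ABCB1 mRNA change fitted bidirectionally against DMSO controls.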

Read-out in test [2]: growth arrest and DNA damage 45 (GADD45B), GADD45B (gene 4616)
Put plainly: LTEA_HepaRG_GADD45B: Life Technologies and Expression Analysis (LTEA) Assay for growth arrest and DNA damage 45 (GADD45B) using HepaRG (AID 2283461). The procedure, abridged:
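Transcript level quantified by Fluidigm TaqMan qRT-PCR with three housekeeping genes for normalization, analyzed for up- or down-regulation against 0.5% DMSO. HepaRG cultures dosed 48 h at eight half-log concentrations up to 100 uM, duplicates.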

Read-out in test [3]: ABC Transporter (ABCC3), ABCC3 (gene 8714)
Nature of the test: LTEA_HepaRG_ABCC3: Life Technologies and Expression Analysis (LTEA) Assay for ABC Transporter (ABCC3) using HepaRG (AID 2283462). The procedure, abridged: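 Transcript level by TaqMan qRT-PCR, normalised to three housekeeping genes, fitted in both directions relative to vehicle. Chemicals tested in duplicate at eight half-log concentrations up to 100 uM for 48 h on HepaRG cells (0.5% DMSO).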

Read-out in test [4]: ABC Transporter (ABCC2), ABCC2 (gene 1244)
Put plainly: LTEA_HepaRG_ABCC2: Life Technologies and Expression Analysis (LTEA) Assay for ABC Transporter (ABCC2) using HepaRG (AID 2283464). The procedure, abridged: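 Endpoint is ABCC2 transcript level from qRT-PCR, normalized to three housekeeping genes and fitted bidirectionally relative to DMSO. Human HepaRG cells received test chemical for 48 h at up to 100 uM (8 points, half-log steps, 0.5% DMSO), duplicate wells.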

Read-out in test [5]: Broad substrate specificity ATP-binding cassette transporter ABCG2 (Homo sapiens) (UniProt Q9UNQ0)
Put plainly: LTEA_HepaRG_ABCG2: Life Technologies and Expression Analysis (LTEA) Assay for ABC Transporter (ABCG2) using HepaRG (AID 2283465). The gist of the method: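 Gene expression of ABCG2 in HepaRG liver cells is quantified by qRT-PCR following 48 h exposure across an eight-point series topping at 100 uM. Values come from bidirectional fitting relative to DMSO vehicle.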

Read-out in test [6]: ATP-citrate lyase (ACLY), ACLY (gene 47)
Put plainly: LTEA_HepaRG_ACLY: Life Technologies and Expression Analysis (LTEA) Assay for ATP-citrate lyase (ACLY) using HepaRG (AID 2283466). The gist of the method: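 ACLY expression changes in human HepaRG liver cells are quantified by qRT-PCR after 48 h exposure to test chemicals (maximum 100 uM, half-log steps). Values are fitted in both directions relative to 0.5% DMSO vehicle.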

Read-out in test [7]: Peroxisomal acyl-coenzyme A oxidase 1 (ACOX1) gene, ACOX1 (gene 51)
Nature of the test: LTEA_HepaRG_ACOX1: Life Technologies and Expression Analysis (LTEA) Assay for Peroxisomal acyl-coenzyme A oxidase 1 (ACOX1) gene using HepaRG (AID 2283467). The gist of the method:
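Human HepaRG hepatic cultures, 48 h treatment with test chemicals up to 100 uM. ACOX1 expression read by qRT-PCR relative to 0.5% DMSO vehicle.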

Read-out in test [8]: Alkaline Phosphatase, Placental (ALPP) gene, ALPP (gene 250)
Nature of the test: LTEA_HepaRG_ALPP: Life Technologies and Expression Analysis (LTEA) Assay for Alkaline Phosphatase, Placental (ALPP) gene using HepaRG (AID 2283468).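 On AC50: differentiated human HepaRG liver cells in serum-free induction medium.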 The gist of the method: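 ALPP transcript level, measured by qRT-PCR and normalized to three housekeeping genes (ACTB, GAPDH, POLR2A), after 48 h dosing of differentiated HepaRG in serum-free induction medium. Top concentration 100 uM with half-log dilutions (8 points, 0.5% DMSO, duplicates); bidirectional fitting relative to DMSO.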

Read-out in test [9]: Bcl-2 (BAD) gene, BAD (gene 572)
Nature of the test: LTEA_HepaRG_BAD: Life Technologies and Expression Analysis (LTEA) Assay for Bcl-2 (BAD) gene using HepaRG (AID 2283469). The gist of the method:
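Activity values reflect up- or down-regulation of BAD mRNA in human HepaRG hepatic cells treated 48 h in serum-free medium, with eight-point half-log dosing capped at 100 uM and 0.5% DMSO vehicle.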

Read-out in test [10]: Bcl-2 (BAX) gene, BAX (gene 581)
Nature of the test: LTEA_HepaRG_BAX: Life Technologies and Expression Analysis (LTEA) Assay for Bcl-2 (BAX) gene using HepaRG (AID 2283470). The gist of the method:
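Gene expression measured by Fluidigm qRT-PCR with three housekeeping genes for normalisation. HepaRG cells, plated 48 h beforehand, treated 48 h at up to 100 uM (8-point, half-log) in 0.5% DMSO. Bidirectional fitting versus DMSO.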

Read-out in test [11]: adenosine kinase (ADK) gene, ADK (gene 132)
Nature of the test: LTEA_HepaRG_ADK: Life Technologies and Expression Analysis (LTEA) Assay for adenosine kinase (ADK) gene using HepaRG (AID 2283471). The gist of the method:
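ADK expression quantified by qRT-PCR, normalised to three housekeeping genes, after 48 h exposure of HepaRG cells to eight concentrations (top 100 uM, half-log steps, duplicate, 0.5% DMSO). Up- or down-regulation fitted relative to vehicle.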

Read-out in test [12]: Alpha-fetoprotein (AFP) gene, AFP (gene 174)
Nature of the test: LTEA_HepaRG_AFP: Life Technologies and Expression Analysis (LTEA) Assay for Alpha-fetoprotein (AFP) gene using HepaRG (AID 2283472). The procedure, abridged:
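AFP transcript measured by TaqMan qRT-PCR with three housekeeping genes for normalization, after 48 h chemical treatment of HepaRG cells (top 100 uM, half-log steps, 0.5% DMSO). Gain or loss fitted against vehicle.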

Read-out in another test: BCL2L11 (gene 10018)
Nature of the test: LTEA_HepaRG_BCL2L11: Life Technologies and Expression Analysis (LTEA) Assay for Bcl-2 (BCL2L11) gene using HepaRG (AID 2283473). The gist of the method: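 BCL2L11 transcript levels are measured by Fluidigm qRT-PCR, normalized to three housekeeping genes. HepaRG cultures were plated 48 h, then treated 48 h with test chemical (top 100 uM, half-log, 0.5% DMSO vehicle); curves were fitted bidirectionally against DMSO.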

Read-out in test [13]: Apolipoprotein A-V (APOA5) gene, APOA5 (gene 116519)
Nature of the test: LTEA_HepaRG_APOA5: Life Technologies and Expression Analysis (LTEA) Assay for Apolipoprotein A-V (APOA5) gene using HepaRG (AID 2283474). The procedure, abridged:
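APOA5 transcript levels were quantified by qRT-PCR, normalized to three housekeeping genes, after 48 h chemical treatment of HepaRG cells (8 points, 100 uM maximum, half-log steps, 0.5% DMSO). Curves fitted in both directions against vehicle.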

Read-out in test [14]: Apoptosis regulator Bcl-2 (Homo sapiens) (UniProt P10415)
Nature of the test: LTEA_HepaRG_BCL2: Life Technologies and Expression Analysis (LTEA) Assay for Bcl-2 gene using HepaRG (AID 2283475). The procedure, abridged:
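qRT-PCR of BCL2 transcript, normalized to three housekeeping genes (ACTB, GAPDH, POLR2A), after 48 h chemical exposure of HepaRG cells; concentrations top 100 uM with half-log dilutions, 0.5% DMSO vehicle, duplicates; changes up or down fitted relative to vehicle.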

Read-out in test [15]: Bcl-2 (BID) gene, BID (gene 637)
Put plainly: LTEA_HepaRG_BID: Life Technologies and Expression Analysis (LTEA) Assay for Bcl-2 (BID) gene using HepaRG (AID 2283476). The procedure, abridged: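 Duplicate 48 h treatments of HepaRG cells in serum-free induction medium spanned 100 uM downward in half-log steps, 0.5% DMSO. Transcript change quantified by qRT-PCR against three housekeeping genes, fitted up or down versus DMSO.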

Read-out in a further test: Caspase-3 (Homo sapiens) (UniProt P42574)
Put plainly: LTEA_HepaRG_CASP3: Life Technologies and Expression Analysis (LTEA) Assay for cysteine-aspartic acid protease (CASP3) using HepaRG (AID 2283477). The gist of the method:
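Expression of CASP3 was quantified by TaqMan qRT-PCR against three housekeeping genes (ACTB, GAPDH, POLR2A), bidirectionally versus 0.5% DMSO. HepaRG cultures received compounds in duplicate, top 100 uM with half-log steps, for 48 h in serum-free induction medium.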

Read-out in test [16]: Cytochrome P450 (CYP24A1), CYP24A1 (gene 1591)
Nature of the test: LTEA_HepaRG_CYP24A1: Life Technologies and Expression Analysis (LTEA) Assay for Cytochrome P450 (CYP24A1) using HepaRG (AID 2283478). The procedure, abridged:
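mRNA of CYP24A1 quantified by TaqMan qRT-PCR (ACTB/GAPDH/POLR2A normalization) after 48 h chemical exposure of HepaRG cells, top concentration 100 uM, half-log steps, 0.5% DMSO vehicle, duplicates. Curves fitted bidirectionally against DMSO baseline.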

Read-out in test [17]: Cytochrome P450 (CYP1A2), CYP1A2 (gene 1544)
Put plainly: LTEA_HepaRG_CYP1A2: Life Technologies and Expression Analysis (LTEA) Assay for Cytochrome P450 (CYP1A2) using HepaRG (AID 2283479). The procedure, abridged:
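CYP1A2 transcript measured by TaqMan qRT-PCR against three housekeeping genes after 48-hour chemical exposure of HepaRG cells. Eight-point half-log series topping at 100 uM in 0.5% DMSO, duplicates; gain or loss fitted relative to vehicle.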

Molecules are shown by their SMILES. The source made the active and inactive calls. How the source made its calls: active means hit-call score of the fitted dose curve at least 0.9, where 1 is the maximum; inactive means score below 0.9.

Sequence of Broad substrate specificity ATP-binding cassette transporter ABCG2 (Homo sapiens) (Q9UNQ0 whole entry, looked up): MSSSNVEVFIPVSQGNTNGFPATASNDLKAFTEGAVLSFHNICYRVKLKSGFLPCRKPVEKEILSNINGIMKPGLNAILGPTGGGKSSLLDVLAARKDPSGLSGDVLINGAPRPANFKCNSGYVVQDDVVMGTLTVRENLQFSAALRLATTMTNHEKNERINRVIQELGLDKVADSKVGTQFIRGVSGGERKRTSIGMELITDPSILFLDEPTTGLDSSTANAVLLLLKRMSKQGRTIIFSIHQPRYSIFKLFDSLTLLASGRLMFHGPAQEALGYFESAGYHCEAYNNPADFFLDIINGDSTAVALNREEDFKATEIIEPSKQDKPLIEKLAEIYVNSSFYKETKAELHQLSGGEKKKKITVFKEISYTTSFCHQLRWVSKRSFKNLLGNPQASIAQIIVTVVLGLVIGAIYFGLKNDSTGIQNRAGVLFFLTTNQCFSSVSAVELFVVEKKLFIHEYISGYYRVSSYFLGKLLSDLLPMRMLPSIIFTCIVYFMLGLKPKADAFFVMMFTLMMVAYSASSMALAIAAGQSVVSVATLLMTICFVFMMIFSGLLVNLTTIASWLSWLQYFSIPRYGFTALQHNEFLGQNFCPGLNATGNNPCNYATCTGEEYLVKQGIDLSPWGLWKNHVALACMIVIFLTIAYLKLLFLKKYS
Sequence of Apoptosis regulator Bcl-2 (Homo sapiens) (P10415 whole entry, looked up): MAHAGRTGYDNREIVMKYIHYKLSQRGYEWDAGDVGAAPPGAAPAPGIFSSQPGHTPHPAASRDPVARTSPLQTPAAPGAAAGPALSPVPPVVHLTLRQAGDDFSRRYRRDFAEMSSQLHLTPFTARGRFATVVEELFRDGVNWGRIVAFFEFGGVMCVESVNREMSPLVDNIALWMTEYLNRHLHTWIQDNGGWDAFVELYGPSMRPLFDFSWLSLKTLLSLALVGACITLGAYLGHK
Sequence of Caspase-3 (Homo sapiens) (P42574 whole entry, looked up): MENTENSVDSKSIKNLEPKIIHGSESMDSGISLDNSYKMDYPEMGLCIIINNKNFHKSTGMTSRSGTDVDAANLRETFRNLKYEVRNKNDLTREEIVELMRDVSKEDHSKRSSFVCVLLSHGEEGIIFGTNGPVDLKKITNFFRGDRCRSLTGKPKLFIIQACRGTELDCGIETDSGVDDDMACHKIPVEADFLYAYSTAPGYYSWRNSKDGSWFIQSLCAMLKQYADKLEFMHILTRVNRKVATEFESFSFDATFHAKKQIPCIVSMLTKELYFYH

Consider `CCC(C)(C)c1ccc(O)cc1`, for which the compound was classed as inactive in [1], in test [2], in test [3], in [4], in test [5] and in [6]. Besides, the call in test [7], in [8], in test [9], in test [10], in [11] and in [12] was inactive. For the same compound, the call (in the test with BCL2L11 (gene 10018); in test [13]; in [14]; in test [15]; with Caspase-3 (Homo sapiens); in [16]) was inactive. The outcome in test [17] was inactive.

With `CC(Cc1ccc(OCC(=O)O)cc1)NCC(O)c1csc(C(F)(F)F)n1` (centres undefined), the result in test [1], in test [2], in [3], in test [4], in test [5] and in test [6] was inactive. The compound was classed as inactive (in test [7]; in test [9]; in [10]; in test [11]; in test [12]; with BCL2L11 (gene 10018)). For the same compound, the compound was classed as inactive (in test [13]; in test [15]; with Caspase-3 (Homo sapiens)). The concentration at half-maximal activity (AC50) is 0.0552 µM (active) in [8], 0.125 µM (active) in test [14], 0.00316 µM (active) in [16] and 0.0181 µM (active) in [17].

For `ClC1=C(Cl)C2(Cl)C3C(Cl)C(Cl)CC3C1(Cl)C2(Cl)Cl` (centres undefined), the AC50 was 6.37 µM (active) in test [1]; 8.61 µM (active) in [4]; 21.4 µM (active) in test [5]; 85.9 µM (active) in test [6]; 9.92 µM (active) in test [8]; 15.2 µM (active) in test [12]. The AC50 in [13] is 50 µM (active). Further, the result in test [2], in test [3], in [7], in [9], in test [10] and in test [11] was inactive. Also, the result (in the test with BCL2L11 (gene 10018); in [14]; in test [15]; with Caspase-3 (Homo sapiens); in test [16]; in test [17]) was inactive.

Take `CSC(C)(C)C=NO`: the result in test [1], in test [3], in test [4], in [5], in [6] and in [7] was inactive. Moreover, the outcome (in [8]; in test [9]; in test [10]; in test [11]; in test [12]; in the test with BCL2L11 (gene 10018)) was inactive. Also, the outcome (in test [13]; in [14]; in test [15]; with Caspase-3 (Homo sapiens); in test [16]; in [17]) was inactive.

As for `CCOc1ccc(C(C)(C)COCc2cccc(Oc3ccccc3)c2)cc1`, the AC50 in test [1] is 8.69 µM (active); in test [4] it was 24.6 µM (active); in test [5], 2.64 µM (active); in test [17], 28 µM (active). The outcome in test [2], in test [3], in test [6], in test [7], in test [8] and in [9] was inactive. Further, the compound was called inactive (in [10]; in [11]; in test [12]; with BCL2L11 (gene 10018); in test [13]; in test [14]). Also, the compound was called inactive (in test [15]; in the test with Caspase-3 (Homo sapiens); in test [16]).
